From PubChem
HP1b chromo inh: blocks HP1-beta chromodomain binding to methylated histone tails | AlphaScreen HP1-beta / biotin-H3K9me3 peptide binding | Potency, µM (titrated, usually from 114 µM), for the others: at the highest dose activity change, negative = inhibition, most hits filed as inhibitors | hit rate 0.56% among 390,000; also: nearly all actives have a fitted effect of over 70% in size
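HP1-beta protein (50 nM final) preincubated 30 min at room temperature with biotinylated H3(1-18)K9me3 peptide (50 nM) in PBS pH 7.4, 0.01% Tween-20, then compound added for 30 min. AlphaScreen streptavidin donor/nickel chelate acceptor beads (10 ug/mL final), 30 min dark, luminescence read.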
G9a inh: inhibitors of human histone lysine methyltransferase G9a | Q96KQ7 | G9a H3K9 monomethylation, AlphaScreen, 2 h | Potency, µM (doses to about 102 µM), for the others: at the highest dose activity, negative = inhibition, actives largely listed as inhibitors | hit rate 8.8% among 350,000 | AID 504332; also: % is scaled to controls: 0 for no effect and ±100 for the full control effect; nearly all actives have a fitted effect of over 75% in size
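Quantitative HTS format: methyltransferase activity on a biotin-tagged H3K9 peptide is measured by AlphaScreen, using a rabbit anti-monomethyl-H3K9 antibody with streptavidin donor and anti-IgG acceptor beads. Final levels are 20 nM enzyme, 500 nM peptide, 20 uM SAM; 2 h RT.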
JMJD2A Tudor: blocks the human JMJD2A Tudor domain; O75164; hit rate 4.4% among 390,000; Potency, µM (top dose mostly 114 µM), for the others: at the highest dose activity change, negative = inhibition, actives largely listed as inhibitors; AlphaScreen JMJD2A-Tudor / H3K4me3 peptide binding; also: % is scaled to controls: 0 for no effect and ±100 for the full control effect; nearly all actives have a fitted effect of over 50% in size
Target sequence (O75164 whole entry, looked up, the tested form may be a part): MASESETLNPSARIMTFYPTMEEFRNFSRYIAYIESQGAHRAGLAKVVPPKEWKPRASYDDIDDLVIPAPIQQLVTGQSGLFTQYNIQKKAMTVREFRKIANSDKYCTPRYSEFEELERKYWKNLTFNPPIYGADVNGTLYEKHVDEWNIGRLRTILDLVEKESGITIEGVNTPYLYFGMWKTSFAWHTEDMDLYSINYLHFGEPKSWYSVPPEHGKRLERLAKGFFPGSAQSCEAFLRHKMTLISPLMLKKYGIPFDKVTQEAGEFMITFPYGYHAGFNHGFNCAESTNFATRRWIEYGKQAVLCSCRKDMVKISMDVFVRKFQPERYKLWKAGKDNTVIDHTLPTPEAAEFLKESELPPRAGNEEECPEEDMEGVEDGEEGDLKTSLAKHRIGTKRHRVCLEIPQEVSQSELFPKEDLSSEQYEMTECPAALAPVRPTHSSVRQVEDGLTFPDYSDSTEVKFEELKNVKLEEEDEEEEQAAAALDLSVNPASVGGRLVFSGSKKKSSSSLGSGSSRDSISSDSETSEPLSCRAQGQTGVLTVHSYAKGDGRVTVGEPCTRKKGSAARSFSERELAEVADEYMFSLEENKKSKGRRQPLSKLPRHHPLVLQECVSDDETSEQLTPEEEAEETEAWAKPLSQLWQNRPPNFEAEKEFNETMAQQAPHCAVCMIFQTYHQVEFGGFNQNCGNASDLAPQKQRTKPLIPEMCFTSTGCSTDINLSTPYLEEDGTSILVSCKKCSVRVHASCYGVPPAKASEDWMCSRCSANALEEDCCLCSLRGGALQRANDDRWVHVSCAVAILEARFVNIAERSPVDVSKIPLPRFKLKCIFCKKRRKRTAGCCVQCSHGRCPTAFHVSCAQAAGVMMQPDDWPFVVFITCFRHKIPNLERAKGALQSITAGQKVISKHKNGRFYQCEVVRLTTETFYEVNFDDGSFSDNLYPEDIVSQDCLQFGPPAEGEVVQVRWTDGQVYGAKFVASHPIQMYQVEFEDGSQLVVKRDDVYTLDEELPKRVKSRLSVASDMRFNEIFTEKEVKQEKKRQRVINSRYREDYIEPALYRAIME
BAZ2B inh: blocks human BAZ2B; Q9UIF8; AlphaScreen BAZ2B-H3K14Ac peptide displacement; Potency, µM (series often up to 114 µM), for inactives: at the top dose activity change, negative = inhibition, hits mostly inhibitors; hit rate 4.4% among 360,000; also: % is scaled to controls: 0 for no effect and ±100 for the full control effect; nearly all actives have a fitted effect of over 60% in size
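BAZ2B 50 nM plus b-H3(5-23)K14Ac 50 nM, PBS pH 7.4/0.01% Tween-20, 30 min RT; compound added (max 110 uM), 30 min RT; streptavidin donor/Ni-chelate acceptor beads 10 ug/mL final, 20 min dark; AlphaScreen read.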
PLK1 PBD block: blocks phosphopeptide binding to human PLK1 polo-box domain; Plk1 PBD binding of FITC phosphopeptide, fluorescence polarization; Potency, µM, without a hit: max response, negative = inhibition, actives largely listed as inhibitors; hit rate 2.8% among 360,000; AID 720504; also: series mostly up to about 57 µM; % is scaled to controls: 0 for no effect and ±100 for the full control effect; nearly all actives have a fitted effect of over 65% in size
12-LOX inh: blocks human arachidonate 12S-lipoxygenase | purified 12hLO, xylenol orange hydroperoxide absorbance | Potency, µM (doses to about 108 µM), without a hit: at the highest dose activity change, negative = inhibition, hits mostly inhibitors | hit rate 1.1% among 580,000; also: % is scaled to controls: 0 for no effect and ±100 for the full control effect
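Purified human 12hLO at 150 nM in 25 mM Hepes, 0.01% Triton X-100, pH 7.0, preincubated 15 min at room temperature with compound. Reaction started with 40 uM arachidonic acid, 30 min at room temperature. Hydroperoxide measured by Fe-xylenol orange, 573/405 nm absorbance ratio.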
Numbers without * were called inactive; ? = inconclusive; . = no result given; [ ] = another dose, or the depositor's remark. Hits are enriched below; roughly 9% of the tested compounds scored in any of these assays. Calls follow the shape of the dose curve; as a rule, active = well fitted curve in the direction sought with a large enough effect; inconclusive = small, poorly fitted or top-dose-only effect, or another doubt; inactive = no such curve, though single readings can be large; an effect the other way counts as inactive or inconclusive. Potency is read from the fitted curve at half-maximal effect.

SMILES | HP1b chromo inh | G9a inh | JMJD2A Tudor | BAZ2B inh | PLK1 PBD block | 12-LOX inh
COc1cccc(C=C(C#N)C(=O)c2ccccc2)c1 | . | . | . | . | 2.1µM* | ?
Cc1cc(C=O)c(C)n1-c1ccc(NC2CCCC2)c([N+](=O)[O-])c1 | 32µM* | -14% | 20µM* | -11% | 3% | 7%
COC(=O)c1ccc(/C=N/NS(=O)(=O)c2cc(C)ccc2C)cc1 | 48% | 2.5µM* | -1% | -21% | -24% | -17%
Cc1cccc(-c2n[nH]c(=S)n2/N=C/c2ccc(C)o2)c1 | -33% | 2µM* | 7.9µM* | -31% | -13% | ?
Cc1ccccc1NC(=O)CSc1nc(-c2ccccc2C)nc2cc(=O)[nH]n12 | 17% | 23%[59 µM] | -16% | -18% | . | -19%
COC(=O)[C@]12CCCCC=C1N(Cc1ccccc1)C(=O)[C@H](CC(=O)NCC1CCCCC1)C2 | . | . | . | . | -1% | ?
O/N=C(\c1ccc(Cl)cc1Cl)c1ncc(C(F)(F)F)cc1Cl | 33% | 11% | -19% | 9% | -4% | -8%
O=C(O)c1ccc(C2CCCCC2)cn1 | 36% | ? | 1.6µM* | 4µM* | -2% | -19%
Cc1ccc2cc3cc(C(=O)NCCCN4CCc5ccccc5C4)oc3nc2c1 | 5% | ? | -2%[11.4 µM] | -9% | -22% | 0%
Cc1cccc(CN(C(=S)Nc2c(C)cccc2C)c2cccnc2)c1 | 23% | ? | -16% | 79µM* | -4% | 45%
O=C(O)CCCNc1cc(N2CCN(C(=O)c3ccco3)CC2)c2noc3c2c1C(=O)c1ccccc1-3 | 35µM* | 10µM* | 35µM* | 18µM* | 12% | 19%
COc1cc(/C=C/C(=O)C2C(=O)C=C(C)OC2=O)cc(Cl)c1OC(F)F (stereo not drawn) | . | . | . | . | . | 14µM*
COc1ccc2[nH]c(C(=O)O)c(NS(=O)(=O)c3ccc(F)cc3)c2c1 | 45% | ? | -16% | -19% | -19% | 19%
CC1CCN(CC(=O)Nc2ccc(S(=O)(=O)NC3CC3)cc2)CC1 | ? | 14µM* | 20µM* | 50µM* | 6% | ?
COc1cccc(N2C(=O)C(O)=C(C(C)=O)C2c2ccc(OC)c(OC)c2)c1 (stereo not drawn) | -2% | ? | ? | ? | -1% | -19%
S=C(NNc1ccc2ccccc2c1)NC1CCCCC1 | 28µM* | 11µM* | 4µM* | 8.9µM* | -13% | ?
O=C(C(NS(=O)(=O)c1cccs1)c1ccccc1)N1CCN(c2ccccc2)CC1 (stereo not drawn) | 4% | 45µM* | ? | ? | -26% | -2%
CC(=O)Nc1ccc(NS(=O)(=O)c2ccc(CN3C(=O)c4cccnc4C3=O)cc2)cc1 | 35% | 12% | -10% | 79µM* | -4% | -5%
Cc1ccccc1CN(C)CC(=O)Nc1cccc(S(=O)(=O)N(C)c2ccccc2)c1 | 5% | 1% | 79µM* | -4% | 27µM* | 26%
CCC(C)Nc1nc(N)c([N+](=O)[O-])c(Nc2cc(OC)ccc2OC)n1 (stereo not drawn) | ? | ? | 40µM* | 18µM* | -10% | 0%
CCCN1CCN(C(=O)Cn2c(-c3cccs3)cc3cc(F)ccc32)CC1 | 24% | -7%[59 µM] | -18% | -13% | . | -19%
Cc1ccc2nc(/C(C#N)=C/c3ccc(-c4cccc([N+](=O)[O-])c4)o3)[nH]c2c1 | -29% | 7.9µM* | ? | ? | -15% | -28%
O=C(NC1CCCCCC1)C(=O)NC1CC1 | 46% | . | -2% | ? | 3% | 7%
CCOc1ccc(-c2cc(=O)c3ccc(NC(=O)c4ccccc4C)cc3o2)cc1 | . | . | . | . | . | 14%
CCOc1ccc(-n2c(O)cc(=O)[nH]c2=O)cc1 | 17% | 71µM* | 0% | 11% | -21% | 16%
SMILES | HP1b chromo inh | G9a inh | JMJD2A Tudor | BAZ2B inh | PLK1 PBD block | 12-LOX inh
COc1ccccc1-n1nnnc1SCc1ccccc1 | 112% | -6% | 53% | 55% | -3% | 0%
C/C(=N\Nc1ccc(F)cc1F)c1ccc(F)cc1 | . | 10%[0.501 µM] | . | -1% | . | .
O=C1CC2CCCC(C1)N2C(=O)c1cccnc1 | . | . | . | . | . | -4%[176 µM]
COc1ccc(OC)c(-c2oc3ccccc3c(=O)c2O)c1 | 35% | ? | 4% | -1% | -5% | ?
Cc1cc2cc(CNC(=O)c3ccc(S(=O)(=O)N4CCCC4)cc3)ccc2n1C | 32% | ? | -12% | 5% | -1% | -14%
CCCSc1nc2sc3c(c2c(=O)[nH]1)CCN(Cc1ccccc1)C3 | 10% | 10µM* | -27%[11.4 µM] | -2% | -11% | .
CCOc1ccc(C(=O)COC(=O)CC)cc1 | 29% | 13%[59 µM] | 3% | 0% | -10% | 6%
COc1ccc(N2CCN(C(=O)c3ccc(S(=O)(=O)N4CCOCC4)cc3)CC2)cc1 | -17% | 8.9µM* | -27% | -28% | -8% | ?
COc1ccc(C(=O)CSc2nnc(CNc3ccc(F)cc3)o2)cc1 | 22% | -2%[59 µM] | -12% | -11% | -15% | 0%
CC(C)=NNC(=O)CN1C(=O)NC2NC(=O)NC21 (stereo not drawn) | 16% | 79µM* | -6% | 5% | -4% | -17%
Cc1cccc(N2C(=O)CN(Cc3sccc3C)C2=S)c1 | 71% | ? | 21% | -3% | 0% | 4%
NS(=O)(=O)c1cc(C(=O)NC2CCSc3ccccc32)ccc1Cl (stereo not drawn) | 2.2µM* | 1.6µM* | 0.79µM* | ? | 6.7µM* | ?
COc1cccc(C(=O)NC(=S)Nc2ccccc2N2CCOCC2)c1 | ? | 66% | ? | -1% | 1% | .
Cc1cnc(NC(=O)Nc2ccc(Cl)cc2)s1 | 22% | 50µM* | -10% | 16% | -13% | -2%
COc1ccccc1N1CCN(C(=O)c2ccccc2SCC(=O)N2CCCC2)CC1 | 35% | 79µM* | -19% | 13% | ? | -12%
COc1ccc(C2(c3ccc(OC)cc3)NC(=O)N(Cn3nnc4ccccc4c3=O)C2=O)cc1 | -3% | 8%[59 µM] | -12% | -19% | ? | 0%
O=c1nc(N/N=C/c2ccccn2)cn[nH]1 | 59% | 3% | 18µM* | 2.5µM* | 5% | 10%
